Records with an inconclusive call do not appear. Where a call stands in place of a potency, no number is given. Active and inactive are the calls of the source. Unless noted, calls follow the shape of the dose curve; as a rule, active = well fitted curve in the direction sought with a large enough effect in the repeat runs; inconclusive = weak or mixed curves; inactive = no such curve, though single readings can be large; an effect the other way counts as inactive or inconclusive.
Assays:
[1] = qHTS assay to identify small molecule antagonists of the glucocorticoid receptor (GR) signaling pathway - cell viability counter screen (AID 720693); also: nearly all actives have a fitted effect of over 55% in size
[2] = qHTS assay for identifying genotoxic compounds that show differential cytotoxicity against isogenic chicken DT40 cell lines with known DNA damage response pathways - wild type cell line (AID 743012); also: nearly all actives have a fitted effect of over 60% in size; also: potency is read from the fitted curve at half-maximal effect
Procedure, shortened: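 Luminescent ATP viability signal (CellTiter-Glo, 30 min RT) recorded after wild type DT40 cells were incubated with compounds for 40 h at 37 C/5% CO2.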

[3] = qHTS assay to identify small molecule antagonists of the androgen receptor (AR) signaling pathway - cell viability counter screen (AID 743033; also: nearly all actives have a fitted effect of over 45% in size)
[4] = qHTS assay to identify small molecule antagonists of the androgen receptor (AR) signaling pathway using the MDA cell line - cell viability counter screen (AID 743041; also: nearly all actives have a fitted effect of over 45% in size)
Procedure, shortened: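 Cytotoxicity counter screen: MDA-kb2 AR-luc cells, compound + R1881, 16 h, 37C, 0% CO2; CellTiter-Fluor added at 15.5 h, fluorescence read after 30 min.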

[5] = qHTS assay to identify small molecule antagonists of the thyroid receptor (TR) signaling pathway - cell viability counter screen (AID 743064); also: nearly all actives have a fitted effect of over 50% in size; also: potency is read from the fitted curve at half-maximal effect
Procedure, shortened: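 Viability of T3-stimulated (1 nM final) GH3.TRE-Luc cells is measured by CellTiter-Fluor fluorescence after 23.5 h compound exposure at 37 °C plus 30 min reagent incubation.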

[6] = qHTS assay to identify small molecule antagonists of the thyroid receptor (TR) signaling pathway (AID 743065); also: nearly all actives have a fitted effect of over 55% in size; also: potency is read from the fitted curve at half-maximal effect
Procedure, shortened: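 GH3.TRE-Luc rat pituitary cells (two TREs driving luciferase) were dosed with compound, then stimulated with 1 nM T3 (final) for 23.5 h at 37 C. ONE-Glo luminescence was the read-out, with CellTiter-Fluor fluorescence as the cytotoxicity counter-screen.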

[7] = test system: thyroid hormone receptor (rat, GH3 cells); test: qHTS assay to identify small molecule agonists of the thyroid receptor (TR) signaling pathway (AID 743066; calls by dose curve)
[8] = qHTS assay to identify small molecule antagonists of the estrogen receptor alpha (ER-alpha) signaling pathway - cell viability counter screen (AID 743074; calls by dose curve;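 also: HEK293 cells carrying ER-alpha-UAS-bla reporter stimulated with 17beta-estradiol; nearly all actives have a fitted effect of over 45% in size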)
[9] = qHTS assay to identify small molecule antagonists of the estrogen receptor alpha (ER-alpha) signaling pathway using the BG1 cell line - cell viability counter screen (AID 743081);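 also: compound given together with 17beta-estradiol as the ER stimulus; series mostly up to about 70 µM; nearly all actives have a fitted effect of over 45% in size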
Aromatase (Homo sapiens) = Aromatase (Homo sapiens) (UniProt P11511); test: qHTS assay to identify aromatase inhibitors (AID 743083); also: series mostly up to about 70 µM; nearly all actives have a fitted effect of over 55% in size
[10] = target: Estrogen receptor (Homo sapiens) (UniProt P03372); test: qHTS assay to identify small molecule antagonists of the estrogen receptor alpha (ER-alpha) signaling pathway (AID 743069; active = well fitted curve in the direction sought with a large enough effect in the signal ratio in the repeat runs, not every such curve was filed as active; the % refers to the signal ratio)
Procedure, shortened: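 Beta-lactamase FRET fluorescence is read after 2 hr at room temperature with LiveBLAzer B/G substrate. Before that, ER-alpha-bla HEK293 cells sit 4 hr after plating, then receive compound plus 17beta-estradiol and incubate 18 hr at 37C.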

[11] = target: Estrogen receptor (Homo sapiens) (UniProt P03372); test: qHTS assay to identify small molecule agonists of the estrogen receptor alpha (ER-alpha) signaling pathway (AID 743075; calls by dose curve;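 also: HEK293 GripTite cells with ER-alpha and UAS-driven beta-lactamase reporter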)
[12] = target: Estrogen receptor (Homo sapiens) (UniProt P03372); test: qHTS assay to identify small molecule agonists of the estrogen receptor alpha (ER-alpha) signaling pathway using the BG1 cell line (AID 743079); also: nearly all actives have a fitted effect of over 20% in size
[13] = qHTS assay to identify small molecule antagonists of the estrogen receptor alpha (ER-alpha) signaling pathway using the BG1 cell line (AID 743080; calls by dose curve; also: series mostly up to about 70 µM; nearly all actives have a fitted effect of over 25% in size)
Procedure, shortened: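 Antagonist mode: compounds in DMSO were pinned onto BG1-Luc-4E2 cells alongside 17beta-estradiol agonist, incubated 21.5 h, and ERE-driven luciferase measured with ONE-Glo. Cytotoxicity was multiplexed using CellTiter-Fluor fluorescence.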

[14] = target: Androgen receptor (Homo sapiens) (UniProt P10275); test: qHTS assay to identify small molecule agonists of the androgen receptor (AR) signaling pathway (AID 743036; active = well fitted activation curve with a large enough effect in the signal ratio in the repeat runs, with a control signal flat, not every such curve was filed as active; the % refers to the signal ratio)
Procedure, shortened: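 Screening used 2,000 AR-bla HEK293 cells per well, treated 16 h at 37C with test compounds in DMSO alongside positive and DMSO-only controls; beta-lactamase activity was then read by LiveBLAzer B/G FRET fluorescence after 2 h at room temperature.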

[15] = target: Androgen receptor (Homo sapiens) (UniProt P10275); test: qHTS assay to identify small molecule agonists of the androgen receptor (AR) signaling pathway using the MDA cell line (AID 743040; also: nearly all actives have a fitted effect of over 20% in size)
Procedure, shortened: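 Luciferase read-out, ONE-Glo, 30 min RT. Cells: MDA-kb2 AR-luc, MMTV promoter with AR and GR response elements. Compound exposure 16 h, 37C, 0% CO2, after 5 h pre-incubation. qHTS agonist mode.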

[16] = target: Androgen receptor (Homo sapiens) (UniProt P10275); test: qHTS assay to identify small molecule antagonists of the androgen receptor (AR) signaling pathway using the MDA cell line (AID 743042; also: nearly all actives have a fitted effect of over 55% in size)
Procedure, shortened: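 MDA-kb2 breast carcinoma cells carrying MMTV-luciferase (AR/GR responsive) were co-treated with compounds and the agonist R1881 for 16 h at 37C. Inhibition read as ONE-Glo luminescence; CellTiter-Fluor fluorescence measured in parallel for cytotoxicity.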

[17] = qHTS assay for identifying genotoxic compounds that show differential cytotoxicity against isogenic chicken DT40 cell lines with known DNA damage response pathways - Rev3 mutant cell line (AID 743014); also: nearly all actives have a fitted effect of over 55% in size; also: potency is read from the fitted curve at half-maximal effect
[18] = qHTS assay for identifying genotoxic compounds that show differential cytotoxicity against isogenic chicken DT40 cell lines with known DNA damage response pathways - Rad54/Ku70 mutant cell line (AID 743015); also: nearly all actives have a fitted effect of over 60% in size; also: potency is read from the fitted curve at half-maximal effect
[19] = target: Androgen receptor (Homo sapiens) (UniProt P10275); test: qHTS assay to identify small molecule antagonists of the androgen receptor (AR) signaling pathway (AID 743035; active = well fitted inhibition curve with a large enough effect in the signal ratio in the repeat runs, not every such curve was filed as active; the % refers to the signal ratio)
Procedure, shortened: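 Quantitative HTS of the Tox21 10K library used HEK293 AR-UAS-bla cells stimulated with R1881 alongside compound for 16 h at 37C, followed by beta-lactamase FRET detection (LiveBLAzer B/G, 2 h, RT).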

Sequence of Androgen receptor (Homo sapiens) (P10275 whole entry, looked up): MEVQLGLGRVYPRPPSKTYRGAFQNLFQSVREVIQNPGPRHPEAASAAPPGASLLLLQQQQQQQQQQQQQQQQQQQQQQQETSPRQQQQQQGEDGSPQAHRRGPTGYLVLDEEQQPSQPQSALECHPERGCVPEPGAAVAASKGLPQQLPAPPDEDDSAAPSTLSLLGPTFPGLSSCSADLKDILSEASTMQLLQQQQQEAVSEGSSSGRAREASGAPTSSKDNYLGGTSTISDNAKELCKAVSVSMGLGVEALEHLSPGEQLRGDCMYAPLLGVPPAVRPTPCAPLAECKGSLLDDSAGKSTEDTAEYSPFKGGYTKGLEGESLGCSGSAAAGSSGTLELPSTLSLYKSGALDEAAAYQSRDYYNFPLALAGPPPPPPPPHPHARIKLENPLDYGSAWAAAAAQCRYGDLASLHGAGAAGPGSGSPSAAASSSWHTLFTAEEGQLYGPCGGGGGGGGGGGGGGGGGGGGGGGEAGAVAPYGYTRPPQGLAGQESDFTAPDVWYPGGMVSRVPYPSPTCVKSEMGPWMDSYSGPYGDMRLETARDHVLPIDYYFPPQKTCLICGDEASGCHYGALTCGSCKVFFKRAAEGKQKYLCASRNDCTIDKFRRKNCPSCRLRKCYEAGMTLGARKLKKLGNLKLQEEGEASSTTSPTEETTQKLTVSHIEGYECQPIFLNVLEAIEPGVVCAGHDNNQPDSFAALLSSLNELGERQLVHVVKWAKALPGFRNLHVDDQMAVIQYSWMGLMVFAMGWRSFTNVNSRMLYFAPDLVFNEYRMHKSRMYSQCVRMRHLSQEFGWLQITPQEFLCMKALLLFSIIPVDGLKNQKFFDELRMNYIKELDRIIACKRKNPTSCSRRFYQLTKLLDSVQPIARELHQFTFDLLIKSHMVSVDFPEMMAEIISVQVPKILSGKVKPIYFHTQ
Sequence of Aromatase (Homo sapiens) (P11511 whole entry, looked up): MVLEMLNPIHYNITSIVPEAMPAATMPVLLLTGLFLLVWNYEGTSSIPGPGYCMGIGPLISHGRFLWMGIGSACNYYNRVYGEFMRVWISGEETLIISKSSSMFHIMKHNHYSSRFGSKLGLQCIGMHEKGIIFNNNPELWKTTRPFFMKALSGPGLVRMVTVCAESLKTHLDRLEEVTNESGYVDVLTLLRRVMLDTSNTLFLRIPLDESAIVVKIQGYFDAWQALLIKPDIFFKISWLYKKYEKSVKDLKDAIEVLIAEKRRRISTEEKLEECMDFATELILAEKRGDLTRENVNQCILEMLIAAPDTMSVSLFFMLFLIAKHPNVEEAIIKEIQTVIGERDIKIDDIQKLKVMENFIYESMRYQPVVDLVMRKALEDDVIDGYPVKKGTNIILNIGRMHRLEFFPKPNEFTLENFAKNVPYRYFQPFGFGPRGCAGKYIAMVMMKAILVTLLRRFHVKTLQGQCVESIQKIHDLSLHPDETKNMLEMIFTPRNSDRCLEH
Sequence of Estrogen receptor (Homo sapiens) (P03372 whole entry, looked up): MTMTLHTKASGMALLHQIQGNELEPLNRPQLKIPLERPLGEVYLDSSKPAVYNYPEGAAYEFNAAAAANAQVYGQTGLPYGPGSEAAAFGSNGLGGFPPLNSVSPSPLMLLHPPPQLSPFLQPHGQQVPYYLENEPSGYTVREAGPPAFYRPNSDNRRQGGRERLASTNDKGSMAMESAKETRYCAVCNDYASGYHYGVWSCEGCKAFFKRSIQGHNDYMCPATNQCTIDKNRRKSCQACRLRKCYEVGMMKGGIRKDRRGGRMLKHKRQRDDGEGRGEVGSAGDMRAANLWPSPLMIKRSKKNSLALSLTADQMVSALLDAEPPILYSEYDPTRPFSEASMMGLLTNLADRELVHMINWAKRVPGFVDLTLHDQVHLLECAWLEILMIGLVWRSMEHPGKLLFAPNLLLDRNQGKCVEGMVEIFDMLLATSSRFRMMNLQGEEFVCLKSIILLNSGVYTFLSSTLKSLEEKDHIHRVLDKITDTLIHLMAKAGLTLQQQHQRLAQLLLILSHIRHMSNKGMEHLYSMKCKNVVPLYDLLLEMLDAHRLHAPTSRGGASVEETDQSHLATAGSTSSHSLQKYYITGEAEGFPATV

SMILES	outcome [1]	Potency [2]	outcome [3]	Potency [4]	Potency [5]	Potency [6]	outcome [7]	Potency [8]	Potency [9]	Potency (Aromatase (Homo sapiens))	Potency [10]	outcome [11]	Potency [12]	outcome [13]	outcome [14]	Potency [15]	outcome [16]	Potency [17]	Potency [18]	Potency [19]
CCN(CC)C(=O)N(CC)CC	inactive	inactive	inactive	inactive	inactive	inactive	inactive	inactive	inactive	inactive										
C=CCCCCCCCCO	inactive	inactive	inactive	inactive	inactive	inactive	inactive	inactive	inactive	inactive	inactive	inactive	inactive	inactive						
CN1CCN(C2=Nc3ccccc3Oc3ccc(Cl)cc32)CC1	inactive	12.7 µM (active)	inactive	inactive			inactive	inactive	inactive	inactive	inactive	inactive	inactive	inactive						
CCCCCOc1ccc(C2SC(=O)NC2=O)cc1OCC (stereo not given)	inactive	inactive	inactive	inactive	inactive	2.37 µM (active)		inactive	inactive		inactive	inactive	inactive	inactive	inactive	inactive	inactive			
CN1[C@@H]2CC[C@H]1CC(OC(=O)c1c[nH]c3ccccc13)C2 (stereo not given in full)	inactive		inactive		23.7 µM (active)	26.6 µM (active)	inactive	inactive	inactive	inactive								inactive	inactive	
CC(C)CCCCCCc1ccc(OCCOCCO)cc1	inactive	inactive	inactive	inactive		inactive	inactive	inactive	inactive		inactive	inactive	inactive	inactive	inactive	inactive	inactive			inactive
Cc1ccccc1C(=O)Nc1ccc(C(=O)N2CCCC(O)c3cc(Cl)ccc32)c(C)c1 (stereo not given)	inactive	26.6 µM (active)	inactive	inactive	inactive	23.7 µM (active)	inactive	inactive												
O=CCCc1ccccc1	inactive	inactive	inactive	inactive	inactive	inactive	inactive		inactive	inactive									inactive	
CC(C)=CCCC(C)CCOC=O (stereo not given)	inactive	48.6 µM (active)	inactive	inactive	inactive	inactive		inactive	inactive										27.3 µM (active)	
O=C1CCN(c2ccccc2)N1	inactive		inactive	inactive	inactive		inactive	inactive	inactive	inactive		inactive	inactive	inactive	inactive	inactive	inactive	68.8 µM (active)		inactive
